What all share (experiment): NCI-60 one-dose screen, 48 h (100 = growth as untreated, 0 = no growth, -100 = all killed)
Holding throughout (details): 10 µM unless noted

The subject of assay [1] is NCI-H23 lung.
In assay [2] the test system is NCI-H322M lung.
The test system of assay [3] is HOP-62 NSCLC.
Assay [4] deals with NCI-H460 lung.
Assay [5] relates to HOP-92 NSCLC.
Assay [6] deals with NCI-H522 lung.
In assay [7] the test system is A549/ATCC NSCLC.
Assay [8] relates to 786-0 renal.
Assay [9] deals with COLO 205 colon.
The subject of assay [10] is DU-145 prostate.

Drawing on PubChem BioAssay (NCI), this text covers growth for 13 compounds.

The panel holds about 83,000 compounds, 20% with a hit somewhere; the sample as a whole holds those more often.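 Each cell line was grown in a 96-well plate and treated with one concentration of compound for 48 hours. Values below 10 were considered active.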 Values without a mark were called inactive. Activity calls are given as the source filed them.

For the compound `COc1cc(-c2c3c(cn2S(=O)(=O)c2ccccc2)-c2nc(N)sc2CC3)cc(OC)c1OC`, the growth was 44% in assay [1]; 41% in [2]; 53.5% in assay [3]; 6.37% (active) in assay [4]; 60.2% in assay [5]; 19.9% in assay [6]. Further, the growth in assay [7] is 30.7%; in [8], 43.4%; in [9] it was -1.14% (active); in assay [10] it was 0.0609% (active).

With `O=C1NC(=S)NC(=O)C1=Cc1cn(Cc2cn(Cc3cccc4ccccc34)nn2)c2ccccc12`, the growth in [1] was 88%; in assay [2] it was 93.7%; in [3] it was 94.9%; in assay [4] it was 89.4%; in [5] it was 102%; in [6] it was 97.2%. The growth was 106% in assay [7], 115% in assay [8], 114% in assay [9] and 105% in [10].

`COc1cc(OC)cc(N2C(=O)N(Cc3ccc(C(C)(C)C)cc3)c3ccccc3S2(=O)=O)c1`: the growth in assay [1] was 82.8%; in [2], 83.3%; in assay [3], 95.2%; in [4], 93.9%; in assay [5] it was 56.1%; in [6] it was 76.9%. Besides, the growth was 93.3% in assay [7], 73.7% in assay [8], 83.6% in assay [9] and 96.2% in [10].

As to `COc1ccc(/C=C/C(=O)c2c(C)nc3ccccc3c2/C=C/c2ccccc2)c(OC)c1`, the growth in assay [1] was 73.4%; in [2], 89.3%; in assay [3], 108%; in assay [4], 80.3%; in [5], 66.8%; in assay [6] it was 70.5%. Besides, the growth is 78.5% in assay [7], 94.1% in assay [8], 94.7% in assay [9] and 90.4% in assay [10].

For `C=CCN1C(=O)/C(=c2\sc3n(c2=O)NC2C(N=3)N(CC)C(=O)N2CC)c2ccccc21` (stereo not given), the growth in assay [1] was 43.7%; in assay [2], 57%; in assay [3], 62.7%; in assay [4] it was 15%; in assay [5], 108%; in assay [6] it was 25.9%. Moreover, the growth in assay [7] was 42.5%; in assay [8], 57.5%; in assay [9], 11.1%; in [10] it was 26%.

For the compound `CCOC(=O)C1=C(C)c2ccc(OC)c(OC)c2C1`, the growth in assay [1] is 91.8%; in [2], 99.2%; in assay [3] it was 88.5%; in assay [4], 118%; in [5] it was 79.2%; in assay [6], 78.6%. Besides, the growth in assay [7] is 87%; in assay [8], 81.4%; in assay [9] it was 113%; in assay [10], 115%.

For the compound `O=C(CCN1C(=O)c2ccccc2C1=O)Nc1ccc(Cl)cc1`, the growth in assay [1] was 66.4%; in assay [2] it was 82.2%; in assay [3] it was 54.8%; in assay [4], 44.1%; in [5] it was 64.3%; in [6], 66.3%. Besides, the growth in assay [7] was 79.2%; in [8], 65.8%; in assay [9], 118%; in assay [10], 67.2%.

As for `OC(c1ccccc1)c1nnc(SCc2ccccc2)n1Cc1ccccc1` (stereo not given), the growth in assay [1] was 98.2%; in assay [2], 106%; in [3], 91.5%; in [4], 106%; in assay [5] it was 58.8%; in [6], 86.6%. The growth in assay [7] was 94.1%; in assay [8] it was 95.4%; in assay [9], 102%; in assay [10], 108%.

Consider `FC(F)(F)c1cccc(Nc2nc(-c3ccccc3)nc3ncccc23)c1`, for which the growth was 89.9% in [1]; 87.8% in assay [2]; 84.5% in assay [3]; 20.9% in [4]; -67.3% (active) in assay [5]; 72.8% in assay [6]. Further, the growth in [7] is 82.3%; in [8] it was 68%; in [9] it was -75% (active); in assay [10], 75.1%.

For the compound `Oc1c(C(Nc2ccccn2)c2cccc(Oc3ccccc3)c2)ccc2cccnc12` (stereo not given), the growth in [1] was -73.3% (active); in assay [2], -94.4% (active); in assay [3] it was -95.7% (active); in [4], -86.3% (active); in [5], -86.9% (active); in [6] it was -84.7% (active). Also, the growth was -81.8% (active) in [7], -81.4% (active) in assay [8], -90.8% (active) in assay [9] and -96% (active) in assay [10].

Regarding `COc1ccc(-c2nsc3c2NC(=O)CC3c2cccc(OC)c2)cc1` (stereo not given), the growth in assay [1] was 43.3%; in assay [2], 57%; in assay [3], 39.1%; in assay [4], 17.6%; in assay [5], 49.9%; in assay [6], 25.5%. Besides, the growth in [7] is 37.1%; in [8], 49.6%; in [9] it was -11.7% (active); in assay [10], 13.7%.

For `NCCOc1ccccc1/C=C1\c2ccccc2-c2ccc([N+](=O)[O-])cc21`, the growth in assay [1] is 1.49% (active); in [2], 51.1%; in assay [3], -71.1% (active); in assay [4], -85.1% (active); in assay [5] it was -1.14% (active); in assay [6], 21.3%. Also, the growth in assay [7] was -74.6% (active); in assay [8] it was -41.5% (active); in assay [9], -75.4% (active); in assay [10] it was -42.3% (active).

As for `COc1ccccc1N1CCN(C(CNS(=O)(=O)c2ccc(Cl)cc2)c2cccnc2)CC1` (stereo not given), the growth was 96.6% in assay [1]; 128% in assay [2]; 94% in [3]; 77.1% in assay [4]; 79.5% in [5]; 110% in assay [6]. Further, the growth was 90.8% in assay [7], 42.4% in assay [8], 108% in assay [9] and 85.1% in assay [10].
